From PubChem BioAssay (NCI)
About 79,000 compounds went through this panel and 15% of them were active in at least one assay; those are over-represented in the sample as a whole. Rule as the data show it: active = growth inhibition above about 70%; inactive = the rest.

Experiments:
[1] = NCI Yeast Anticancer Drug Screen. Data for the rad50 strain (AID 155);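 also: 0% = growth of vehicle-only cultures of the same strain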; settings: S. cerevisiae rad50 strain growth inhibition; at 50.0 µM; stronger effect = higher value
Method in brief: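 Relative growth inhibition (compound vs vehicle) was measured in yeast with a defined repair-gene alteration.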

[2] = NCI Yeast Anticancer Drug Screen. Data for the mec2-1 strain (AID 157); settings: S. cerevisiae mec2-1 strain, at 50.0 µM, stronger effect = higher value
Method in brief: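 Strain: mec2-1 (DNA repair/cell cycle alteration). Compound exposure, then growth measured; inhibition expressed relative to vehicle.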

[3] = NCI Yeast Anticancer Drug Screen. Data for the sgs1 mgt1 strain (AID 161);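 also: 0% = growth of cultures given vehicle only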; settings: S. cerevisiae sgs1 mgt1 strain, at 50.0 µM, stronger effect = higher value
Method in brief: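 Test agents were incubated with a DNA-repair-mutant yeast strain. Growth was then read and compared against vehicle-treated controls.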

[4] = NCI Yeast Anticancer Drug Screen. Data for the cln2 rad14 strain (AID 165);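 also: 0% = growth equal to vehicle treated cultures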; settings: S. cerevisiae cln2 rad14 strain, at 50.0 µM, stronger effect = higher value
Method in brief: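 Compounds are applied to the cln2 rad14 yeast strain, and growth is then compared with that of vehicle-treated cultures to give inhibition.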

[5] = NCI Yeast Anticancer Drug Screen. Data for the bub3 strain (AID 167); settings: S. cerevisiae bub3 mutant strain, at 50.0 µM, stronger effect = higher value
Method in brief: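 Screening used yeast with an engineered genetic alteration affecting cell cycle control. Compound-exposed cultures were compared with vehicle cultures, and reduced growth was taken as inhibition.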

[6] = NCI Yeast Anticancer Drug Screen. Data for the mlh1 rad18 strain (AID 175); settings: S. cerevisiae mlh1 rad18 strain growth inhibition; at 50.0 µM; stronger effect = higher value
Method in brief: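 Read-out is yeast growth inhibition, calculated against vehicle-only controls. The compound was applied to a strain engineered with DNA damage repair alterations.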

Measured: growth inhibition

OCC1COC(c2ccc(Cl)cc2)O1 (stereo unspecified)
inactive: [1] -10.1% | [2] -10.4% | [3] -19.8% | [4] -17.9% | [5] -16.4% | [6] -7.75%

CC(=O)Nc1ccc(-c2cn3ccccc3n2)cc1
inactive: [1] 6.6% | [2] -1.5% | [3] 20.7% | [4] 25.6% | [5] 13.7% | [6] 21.8%

CC(C)(C)NN=C1C(C)(C)C(=NNC(C)(C)C)C1(C)C
inactive: [1] -24% | [2] -30.1% | [3] -13.8% | [4] 13.9% | [5] -23.1% | [6] -10.9%

O=C1C(c2ccccc2Cl)[C@H]2CC=C[C@H]2N1O (stereo partly specified)
inactive: [1] -26.1% | [2] -39.2% | [3] -8.4% | [4] 6.65% | [5] -21.6% | [6] -5.35%

CN=C(N)SCCCSC(N)=NC
inactive: [1] 17.6% | [2] 14% | [3] 28% | [4] 30.7% | [5] 15.6% | [6] 8.5%

COc1ccc2c(c1)C=C(C(C)(C)C)NS2(=O)=O
inactive: [1] 23.6% | [2] -22.6% | [3] 2% | [4] -12.7% | [5] 59% | [6] 63.4%

O=S(=O)(Cc1cccs1)c1ncc(Br)cn1
inactive: [1] 9.25% | [2] 10.1% | [3] 7.9% | [4] 7.5% | [5] 11.8% | [6] 7.8%

CC12CCC(O)CC1=CCC1C2CCC2(C)C(C(O)CC(O)(C(F)(F)F)C(F)(F)F)CCC12 (stereo unspecified)
inactive: [1] 30.1% | [2] 48% | [3] 47.9% | [4] 3.95% | [5] 25.9% | [6] 40.5%

C/C(CC(=O)Nc1ccccc1[N+](=O)[O-])=N\NC(N)=O
inactive: [1] 14.1% | [2] -15.8% | [3] -18.1% | [4] 27.4% | [5] -23.1% | [6] -2.9%

C=C(C(C)C)C1CC1
inactive: [1] 0.25% | [2] -18.2% | [3] -4.25% | [4] 3.5% | [5] -2.6% | [6] -11.8%

CCOC(=O)c1[nH]c(COC(C)=O)c2c1CCCCCCCCCC2
inactive: [1] -6.1% | [2] -9.75% | [3] 6.05% | [4] 41.2% | [5] 5% | [6] -12.3%

C[n+]1c(-c2ccc(Cl)c(Cl)c2)c2cc(N)ccc2c2ccccc21
inactive: [1] 14.9% | [2] -22.6% | [3] 30.6% | [4] 3.9% | [5] 7.2% | [6] 14.4%

C[N+](C)(C)C1C2(CCCCC2)NC(=O)C12CCCCC2 (stereo unspecified)
inactive: [1] 5.6% | [2] -0.75% | [3] -11.5% | [4] -3.1% | [5] -5.85% | [6] -2.9%

Nc1c(Cl)cc2c(c1Br)Cc1cc(F)ccc1-2
inactive: [1] -0.15% | [2] 2.15% | [3] -3.55% | [4] -0.05% | [5] 14.8% | [6] -9.65%

Nc1ccc(S(=O)(=O)NC(=O)c2ccccc2)cc1
inactive: [1] 12.8% | [2] -7% | [3] 10.1% | [4] -26.9% | [5] -3% | [6] 0.2%

COc1cccc(C(Nc2nncs2)Nc2nncs2)c1
inactive: [1] 3.1% | [2] -9.2% | [3] -8.45% | [4] 13.9% | [5] -20.3% | [6] 16.1%

Cc1cccc(C2=NC(=C3CCCCC3)C(=O)O2)c1
inactive: [1] 4.5% | [2] 6.6% | [3] 5.8% | [4] 12.2% | [5] 4% | [6] 20.9%

CC12C=CC(=O)C=C1CCC1C2C(O)CC2(C)/C(=C\CO)CCC12 (stereo unspecified)
inactive: [1] -4.05% | [2] -1.75% | [3] 6.55% | [4] -15.8% | [5] 60.2% | [6] -3.35%

COc1cc([N+](=O)[O-])ccc1P(=O)(O)O
inactive: [1] 2% | [2] -5.65% | [3] -1.4% | [4] -4.35% | [5] -9.95% | [6] 14.1%

Cc1ccc(-n2cnc3c(=O)[nH]cnc32)cc1N
inactive: [1] -12.6% | [2] 5.45% | [3] 3.3% | [4] -9.9% | [5] -6.25% | [6] 11.2%

CCC(O)(c1ccccc1)c1ccccc1
inactive: [1] 1.7% | [2] 3.5% | [3] -5.65% | [4] 4.15% | [5] -19.8% | [6] -4.8%
